# Results from PubChem BioAssay (NCATS).
# Inconclusive results are not listed. Activity calls are given as the source filed them. Calls follow the shape of the dose curve; as a rule, active = well fitted inhibition curve with a large enough effect; inconclusive = small, poorly fitted or top-dose-only effect; inactive = flat fitted curve, though single readings scatter.
# Experiment: qHTS profiling for inhibitors of Plasmodium falciparum proliferation (AID 504749);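 also: 0% = DMSO vehicle and full inhibition = artemisinin control; nearly all actives have a fitted effect of over 60% in size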
# Settings: P. falciparum in erythrocytes, SYBR Green DNA, 72 h; at 28.7 µM (top of the series); parasite line A
# Outline: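 P. falciparum-infected erythrocytes (0.3% parasitemia, 2.5% hematocrit) incubated with compound 72 h at 37 C, 5% CO2. Parasite DNA detected by SYBR Green after lysis, overnight at room temperature; normalised to 0.29 uM artemisinin and DMSO.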
row,SMILES,"activity, negative = inhibition"
1,CCc1oc2ccccc2c1C(=O)c1cc(I)c(O)c(I)c1,-1.64% (inactive)
2,NCc1ccccc1Sc1ccccc1CO,10.7% (inactive)
3,O=C(O)C1(C(=O)O)CCC1.[NH2-].[NH2-].[Pt+2],-5.41% (inactive)
4,COc1cc([C@H]2Oc3cc([C@H]4Oc5cc(O)cc(O)c5C(=O)[C@@H]4O)ccc3O[C@@H]2CO)ccc1O,-10.1% (inactive)
5,O=[N+]([O-])c1cccc(S(=O)(=O)NCCNS(=O)(=O)c2cccc([N+](=O)[O-])c2)c1,-25.4% (inactive)
6,Nc1nc(N)c(-c2ccccc2)s1,18.4% (inactive)
7,CCCCCCCCOc1ccc(C(=O)c2ccccc2)c(O)c1,16.4% (inactive)
8,CC1(COc2ccc(CC3SC(=O)NC3=O)cc2)CCCCC1 (stereo not drawn),11% (inactive)
9,N#CCC(=O)NN,10.6% (inactive)
10,O=C(CCN1CCN2CCCC2C1)N1c2ccccc2Sc2ccc(Cl)cc21 (stereo not drawn),-26.8% (inactive)
11,CC(=O)N[C@@H](CCC(=O)O)C(=O)O,4.59% (inactive)
12,O=C(Nc1ncc([N+](=O)[O-])s1)c1cccs1,5.2% (inactive)
13,CC(=O)NO,-5.99% (inactive)
14,C/C=C/C=N/NC(=O)c1ccncc1,-1.02% (inactive)
15,O=C(O)c1ccc(S(=O)(=O)N(Cl)Cl)cc1,-4.58% (inactive)
16,COc1ccc(/C=N/NC(=O)c2ccncc2)cc1OC,6.74% (inactive)
17,Nc1ccc(S(=O)(=O)NCc2ccccc2)cc1,4.25% (inactive)
18,CO[C@]12C[C@@H](COC(=O)c3cncc(Br)c3)CN(C)[C@@H]1Cc1cn(C)c3cccc2c13,-17.9% (inactive)
19,CN1CCN(c2cc3c(cc2F)c(=O)c(C(=O)O)cn3-c2ccc(F)cc2)CC1,-21.3% (inactive)
20,Cc1cccc(C)c1NC(=O)CN1CCCCCC1,14.8% (inactive)
21,CC(=O)OC[C@H]1O[C@@H](n2ncc(=O)[nH]c2=O)[C@H](OC(C)=O)[C@@H]1OC(C)=O,3.78% (inactive)
22,CC(C)Cn1cnc2c1c(=O)n(C)c(=O)n2C,-14.6% (inactive)
23,COc1ccccc1N1CCN(CCCCNC(=O)c2ccc(-c3ccc(C(C)=O)cc3)cc2)CC1,15.8% (inactive)
24,CC(=O)Oc1ccc(C)cc1,9.31% (inactive)
25,Cc1cccc(C)c1NC(=O)c1ccccc1C(=O)O,19.5% (inactive)
26,CC(=O)Nc1ccc(OCC(O)CNC(C)C)cc1 (stereo not drawn),13.4% (inactive)
27,CC(=O)NC(=O)c1ccccc1O,-1.16% (inactive)
28,Cc1nc(-c2ccc(Cl)cc2)oc1COC(C)(C)C(=O)O,9.36% (inactive)
